HT1080 IDH1KD tx = qHTS for induction of synthetic lethality in tumor cells producing 2HG: qHTS for the HT-1080-IDH1KD cell line; HT-1080 IDH1 knockdown viability, ATP luminescence, 48 h; Potency, µM (series often up to 46.1 µM), actives largely listed as cytotoxic; 360,000 compounds, 2% hits; AID 686971, 2013
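Cytotoxicity counter-line: IDH1KD HT-1080, 48 h, CellTiter-Glo. Curves classed by r2, magnitude and activity.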
TDP1 cell noCPT = qHTS for Inhibitors of human tyrosyl-DNA phosphodiesterase 1 (TDP1): qHTS in cells in absence of CPT; 420,000 compounds, 15% hits; Potency, µM (series often up to 46.2 µM), actives largely listed as inhibitors; DT40 Tdp1-/- hTDP1 cells, no CPT, ATP luminescence, 48 h; note: nearly all actives have a fitted effect of over 55% in size
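Luminescent ATP content (CellTiter-Glo) served as the growth readout. Knockout chicken DT40 cells expressing human TDP1 were exposed to compounds without camptothecin for a minimum 48 hr at 37 °C.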
DT40 TDP1 CPT = qHTS for Inhibitors of human tyrosyl-DNA phosphodiesterase 1 (TDP1): qHTS in cells in presence of CPT. chicken DT40 Tdp1-/-;hTDP1 cells + 20 nM CPT, ATP luminescence, 48 h. Potency, µM (doses to about 46.2 µM), most hits filed as inhibitors. 420,000 compounds, 12% hits; note: nearly all actives have a fitted effect of over 55% in size
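Chicken DT40 Tdp1-/- cells stably complemented with human TDP1 were seeded at 400 cells/well in medium containing 20 nM camptothecin, exposed to pin-transferred compounds, and grown at 37 °C for at least 48 hr. Viability was read as ATP luminescence.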
HT1080-NT tox = qHTS for induction of synthetic lethality in tumor cells producing 2HG: qHTS for the HT-1080-NT fibrosarcoma cell line; AID 686970, 2013; Potency, µM (series often up to 46.1 µM), usual class: cytotoxic; HT-1080-NT fibrosarcoma viability, CellTiter-Glo ATP luminescence, 48 h; 360,000 compounds, 1.6% hits;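 note: NT is the 2HG producing partner of a matched IDH1 knockdown line; nearly all actives have a fitted effect of over 55% in size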
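HT-1080-NT fibrosarcoma cells (2HG-overproducing), 750 cells/well in RPMI with 5% FBS, dosed after 2 h and incubated 48 h at 37C. CellTiter-Glo luminescence normalized to DMSO and no-cell wells; concentration-response curves fitted and classed.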
IL1B secr inh = qHTS for Inhibitors of Inflammasome Signaling: IL-1-beta AlphaLISA Primary Screen. activity change, % at 57.5 µM. THP-1 LPS/ATP IL-1B secretion, AlphaLISA, 16 h; stronger effect = lower value. 360,000 compounds, 4.7% hits; in the data active = activity change below about -50%; inconclusive = mostly about -30% to -49%
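Secreted IL-1B measured by AlphaLISA bead assay after 16 h compound exposure of THP-1 cells; compounds (final up to 57.5 uM) added 1 h before LPS (250 ng/mL) and ATP (1.25 mM) stimulation; lower signal means less secretion.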
Large screens that a line does not name were inactive. Hits are enriched below; roughly 19% of the tested compounds scored in any of these assays. Unless noted, calls come from the whole dose curve; as a rule, active = well fitted curve in the direction sought with a large enough effect; inconclusive = small, poorly fitted or top-dose-only effect, or another doubt; inactive = no such curve, though single readings can be large; an effect the other way counts as inactive or inconclusive.

CCOc1cc(CN2CCCC(N3CCN(c4ccc(F)cc4)CC3)C2)ccc1OC (centres undefined)	TDP1 cell noCPT inconclusive, DT40 TDP1 CPT 16µM
COc1ccc(Cl)cc1C(=O)NCCS(=O)(=O)N1CCN(c2ccccc2F)CC1	TDP1 cell noCPT inconclusive, DT40 TDP1 CPT inconclusive
CC[C@@]1(c2ccccc2)C(=O)N(C(=O)OC)N1C(=O)OC	TDP1 cell noCPT inconclusive, DT40 TDP1 CPT 8.2µM, IL1B secr inh inconclusive
CC(=O)c1sc(NC(=O)CCS(=O)(=O)c2ccc(F)cc2)nc1C	HT1080 IDH1KD tx inconclusive, TDP1 cell noCPT 2.9µM, DT40 TDP1 CPT 2.6µM, HT1080-NT tox inconclusive, IL1B secr inh -94
O=C(Nc1cccnc1)C1(F)C(F)(F)C(F)(F)C(F)(F)C(F)(F)C1(F)F	TDP1 cell noCPT inconclusive, DT40 TDP1 CPT inconclusive, IL1B secr inh -67.3
Cc1ccc(C)c(OCCC(=O)OCC(=O)Nc2cccnc2Cl)c1	TDP1 cell noCPT inconclusive, DT40 TDP1 CPT 15µM
O=c1[nH]cnc2sc(-c3ccccc3)cc12	none
CS(=O)(=O)N1CCN(c2ccc([N+](=O)[O-])c(NCc3ccccc3)c2)CC1	TDP1 cell noCPT inconclusive, DT40 TDP1 CPT inconclusive
CCC1CCCCN1C(=O)CCn1c(=O)oc2ccccc21 (centres undefined)	none
COc1cc(/C=C2/SC(=O)N(Cc3ccccc3Cl)C2=O)ccc1OCc1ccncc1	TDP1 cell noCPT inconclusive, DT40 TDP1 CPT 18µM
O=S(=O)(c1ccc(Cl)cc1)c1nc(-c2cccs2)oc1SCc1ccc(F)cc1	TDP1 cell noCPT inconclusive, DT40 TDP1 CPT 21µM (no result: HT1080 IDH1KD tx, HT1080-NT tox, IL1B secr inh)
COc1ccc2cc(C3NC(=O)c4ccccc4N3)c(Cl)nc2c1 (centres undefined)	TDP1 cell noCPT inconclusive
O=C(c1ccc(CSc2nc3ccncc3n2Cc2ccccc2F)cc1)N1CCCCCC1	TDP1 cell noCPT 25.9µM, DT40 TDP1 CPT inconclusive (no result: HT1080 IDH1KD tx, HT1080-NT tox, IL1B secr inh)
O=C(/C=C/c1ccc2c(c1)OCCCO2)c1ccccc1O	HT1080 IDH1KD tx inconclusive, TDP1 cell noCPT inconclusive, DT40 TDP1 CPT inconclusive, HT1080-NT tox inconclusive
Cc1cc2ccccn2c1C(=O)c1ccccc1Br	HT1080 IDH1KD tx inconclusive, TDP1 cell noCPT inconclusive, DT40 TDP1 CPT 16µM, HT1080-NT tox inconclusive
c1ccc2c(c1)OCCOCCOCCOCCOc1ccccc1OCCOCCOCCO2	TDP1 cell noCPT 18.4µM, DT40 TDP1 CPT 14.6µM
Cc1ccc(CN(C)C(=O)c2cc(COc3ccc(F)cc3Cl)on2)o1	DT40 TDP1 CPT inconclusive
COc1ccc(CN(C)C(=O)c2ccc(OCC(=O)Nc3cccc(C(F)(F)F)c3)c(OC)c2)c(OC)c1	TDP1 cell noCPT inconclusive, DT40 TDP1 CPT inconclusive, HT1080-NT tox inconclusive, IL1B secr inh -77
O=[N+]([O-])c1ccc(C[n+]2cccc(O)c2)cc1	none
COc1ccc(NS(=O)(=O)c2ccc(Cl)c(NC(=O)c3cccnc3Cl)c2)cc1	TDP1 cell noCPT 16.4µM, DT40 TDP1 CPT inconclusive
COc1ccc(NC(=O)c2oc3ccccc3c2CSC)cc1S(=O)(=O)N1CCOCC1	none
Oc1cc(OCc2ccccc2)ccc1-c1[nH]ncc1-c1ccccc1	HT1080 IDH1KD tx 23µM, TDP1 cell noCPT 12µM, DT40 TDP1 CPT 10µM, HT1080-NT tox 16µM, IL1B secr inh -101
CCOc1cccc(CC(=O)NCc2ccc3c(c2)CCN3C(=O)c2ccc(F)cc2)c1OCC	TDP1 cell noCPT inconclusive (no result: HT1080 IDH1KD tx, HT1080-NT tox, IL1B secr inh)
Cc1cc(C)c2c(=O)n3c(nc2c1)C(Cc1ccc(O)cc1)NC(=O)c1cc2ccccc2cc1-3 (centres undefined)	HT1080 IDH1KD tx inconclusive, TDP1 cell noCPT 18µM, DT40 TDP1 CPT 16µM, HT1080-NT tox inconclusive
